PubChem BioAssay
Activity calls are given as the source filed them.

Legend:
Albumin (Bos taurus) = Albumin (Bos taurus) (UniProt P02769); experiment: bovine serum albumin binders on microarray, profiling panel, artefact control for SMM control protein annotation, biochemical, small-molecule microarray, Alexa647 label, 635/667 nm fluorescence (AID 1118); conditions: BSA-A647 binding, fluorescence 635 nm, higher = more signal;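 also: score merges 667 nm emission intensity and signal-to-noise per printed compound spot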
[1] = small-molecule microarray binders of probe aXIP, primary screen, biochemical, NeuroSMM set, 635/667 nm fluorescence (AID 1119); conditions: higher = more signal, called active from +8 up or from −8 down;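 also: probe is the protein aXip251-270 applied at 1 µg/mL to compound-printed slides; binding of probe to printed compounds measured as 667 nm fluorescence plus signal to noise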
[2] = small-molecule binders of probe aNOTCH3, primary screen, biochemical, small-molecule microarray, 635/667 nm fluorescence (AID 1120); conditions: higher = more signal;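 also: probe is a biotin-tagged antibody raised against NOTCH3 rather than NOTCH3 protein; score merges spot fluorescence near 667 nm with spot signal to noise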
[3] = small-molecule binders of probe aNOTCH2, primary screen, biochemical, small-molecule microarray, 635/667 nm fluorescence (AID 1121); conditions: higher = more signal;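 also: score merges feature fluorescence read at 667 nm with its signal to noise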
[4] = molecular target: Carbonic anhydrase 2 (Homo sapiens) (UniProt P00918); experiment: CAII small-molecule binders, profiling panel, biochemical, small-molecule microarray, Alexa647-labelled CAII (AID 1122); conditions: CAII-A647 binding fluorescence, higher = more signal
[5] = COS7 lysate on small-molecule microarray, probe aHis, 635 nm (AID 1123); conditions: COS7 cell lysate, fluorescence, higher = more signal;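 also: z-score combines 667nm fluorescence intensity with signal-to-noise per printed compound spot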
[6] = compound binding in COS7 lysate, probe aLAP1, primary screen, cell lysate, small-molecule microarray (AID 1124); conditions: probe aLAP1, fluorescence, higher = more signal;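 also: lysate comes from COS7 cells expressing LAP1 and is applied at 0.3 µg/mL; score merges spot fluorescence near 667 nm with signal-to-noise over triplicate slides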
Sam68 (KHDRBS1) = experiment: Sam68 small-molecule binders, primary screen, biochemical, small-molecule microarray, 635 nm fluorescence (AID 1125); conditions: small-molecule microarray binding, higher = more signal;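 also: score merges 667 nm channel intensity with signal to noise over triplicate slides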
[7] = system: Chordin-like protein 2 (CHRDL2); experiment: CHRDL2 small-molecule binders, primary screen, biochemical, small-molecule microarray, 635 nm fluorescence (AID 1126); conditions: small-molecule microarray binding, fluorescence 635 nm; higher = more signal;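 also: printed compound slides probed with Chrdl2 protein at 4 µg/mL for 1 h at 4 C; score merges 667 nm emission intensity with signal to noise over three replicate slides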
[8] = molecular target: Concanavalin-A (Canavalia ensiformis) (UniProt P02866); experiment: ConA small-molecule binders, primary screen, artefact control for SMM control protein annotation, biochemical, small-molecule microarray, Alexa647 label, 635 nm (AID 1127); conditions: ConA-A647 binding fluorescence, higher = more signal;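 also: z combines 667 nm emission intensity with signal-to-noise across three replicate slides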
[9] = anti-His antibody binders, primary screen, artefact control for SMM control protein annotation, biochemical, small-molecule microarray, 635 nm fluorescence (AID 1128); conditions: anti-His Alexa647 antibody binding, higher = more signal;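 also: score merges feature fluorescence with signal-to-noise for each printed compound spot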
[10] = system: Human papillomavirus type 1a E7 protein (residues 1-88); experiment: HPV1a E7 small-molecule binders, primary screen, biochemical, small-molecule microarray, residues 1-88, 635 nm (AID 1129); conditions: small-molecule microarray binding, fluorescence 635 nm; higher = more signal
[11] = molecular target: Focal adhesion kinase 1 (Homo sapiens) (UniProt Q05397); experiment: small-molecule microarray binders of FAK, primary screen, biochemical, 635/667 nm fluorescence, BSA, DTT (AID 1130); conditions: PTK2 binding, 635 nm fluorescence, higher = more signal;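 also: composite of spot emission at 667 nm and signal to noise over triplicate slides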
[12] = system: Fibrinogen (Alexa647-labelled); experiment: fibrinogen binders on compound microarrays, profiling panel, artefact control for SMM control-protein annotation, biochemical, small-molecule microarray, 635/667 nm fluorescence (AID 1131); conditions: fibrinogen-A647 binding fluorescence, higher = more signal;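 also: z-score merges 667 nm fluorescence with per-spot signal-to-noise over triplicate slides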
[13] = molecular target: Follistatin (Homo sapiens) (UniProt P19883); experiment: follistatin binders on small-molecule microarrays, primary screen, biochemical, small-molecule microarray, 635/667 nm fluorescence (AID 1132); conditions: FST binding, 635 nm fluorescence, higher = more signal
[14] = molecular target: Fibroblast growth factor 2 (Homo sapiens) (UniProt P09038); experiment: FGF2 binders on small-molecule microarrays, primary screen, biochemical, small-molecule microarray, 635/667 nm fluorescence (AID 1133); conditions: small-molecule microarray binding, FGF2, fluorescence 635/667; higher = more signal
[15] = mitochondrial membrane potential change in A549 cells, profiling panel, cell-based, JC-1 fluorescence, basal, 24 h, 100 nL (AID 1138); conditions: higher = more signal;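 also: A549 lung adenocarcinoma cells under basal conditions with no added stimulus; test concentration not given here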
Lefty1 = Lefty1 binders on small-molecule microarrays, primary screen, biochemical, small-molecule microarray, 635/667 nm fluorescence (AID 1139); conditions: small-molecule microarray binding, fluorescence 635/667; higher = more signal
[16] = system: wheat germ agglutinin (Triticum aestivum), Alexa647-labelled; experiment: wheat germ agglutinin binders on compound microarrays, profiling panel, artefact control for SMM control-protein annotation, biochemical, small-molecule microarray, 635/667 nm fluorescence (AID 1140); conditions: WGA-A647 binding, 635 nm fluorescence, higher = more signal;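 also: score merges 667 nm feature emission with signal to noise over triplicate slides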
[17] = molecular target: Luciferin 4-monooxygenase (Photinus pyralis) (UniProt P08659); experiment: firefly luciferase enzyme inhibitors, primary screen, biochemical, luminescence, purified enzyme, 2006 set (AID 1141); conditions: SteadyGlo luminescence, 30 min, higher = more signal, called active from +8 up or from −8 down;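 also: cell-free assay with purified firefly luciferase at 100 ng per well in PBS; test concentration not given here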
Sequence of Luciferin 4-monooxygenase (Photinus pyralis) (P08659 whole entry, looked up): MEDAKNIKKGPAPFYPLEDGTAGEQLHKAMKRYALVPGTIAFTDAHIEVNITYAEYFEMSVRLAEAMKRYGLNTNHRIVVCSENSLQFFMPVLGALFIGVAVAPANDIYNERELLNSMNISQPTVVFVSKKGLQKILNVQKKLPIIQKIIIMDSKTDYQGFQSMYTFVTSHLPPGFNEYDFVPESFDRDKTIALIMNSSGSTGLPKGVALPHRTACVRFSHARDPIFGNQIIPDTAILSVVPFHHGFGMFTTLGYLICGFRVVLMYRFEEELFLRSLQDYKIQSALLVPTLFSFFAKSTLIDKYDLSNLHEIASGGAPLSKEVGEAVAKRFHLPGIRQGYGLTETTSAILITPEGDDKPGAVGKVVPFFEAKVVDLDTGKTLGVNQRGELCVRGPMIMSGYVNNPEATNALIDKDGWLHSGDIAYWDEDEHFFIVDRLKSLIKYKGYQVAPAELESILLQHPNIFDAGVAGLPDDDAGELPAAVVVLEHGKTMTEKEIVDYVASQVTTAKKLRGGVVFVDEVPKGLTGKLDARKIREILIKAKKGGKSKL

Sequence of Follistatin (Homo sapiens) (P19883 whole entry, looked up): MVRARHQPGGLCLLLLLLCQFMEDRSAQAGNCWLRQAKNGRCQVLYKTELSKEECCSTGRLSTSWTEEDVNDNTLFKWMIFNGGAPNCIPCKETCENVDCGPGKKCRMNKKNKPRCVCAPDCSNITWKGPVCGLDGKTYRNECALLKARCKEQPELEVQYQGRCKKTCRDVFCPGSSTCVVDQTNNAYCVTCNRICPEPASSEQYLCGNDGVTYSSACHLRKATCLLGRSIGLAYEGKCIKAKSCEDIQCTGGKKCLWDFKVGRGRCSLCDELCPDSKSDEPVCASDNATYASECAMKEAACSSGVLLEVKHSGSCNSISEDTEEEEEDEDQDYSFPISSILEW
Sequence of Focal adhesion kinase 1 (Homo sapiens) (Q05397 whole entry, looked up): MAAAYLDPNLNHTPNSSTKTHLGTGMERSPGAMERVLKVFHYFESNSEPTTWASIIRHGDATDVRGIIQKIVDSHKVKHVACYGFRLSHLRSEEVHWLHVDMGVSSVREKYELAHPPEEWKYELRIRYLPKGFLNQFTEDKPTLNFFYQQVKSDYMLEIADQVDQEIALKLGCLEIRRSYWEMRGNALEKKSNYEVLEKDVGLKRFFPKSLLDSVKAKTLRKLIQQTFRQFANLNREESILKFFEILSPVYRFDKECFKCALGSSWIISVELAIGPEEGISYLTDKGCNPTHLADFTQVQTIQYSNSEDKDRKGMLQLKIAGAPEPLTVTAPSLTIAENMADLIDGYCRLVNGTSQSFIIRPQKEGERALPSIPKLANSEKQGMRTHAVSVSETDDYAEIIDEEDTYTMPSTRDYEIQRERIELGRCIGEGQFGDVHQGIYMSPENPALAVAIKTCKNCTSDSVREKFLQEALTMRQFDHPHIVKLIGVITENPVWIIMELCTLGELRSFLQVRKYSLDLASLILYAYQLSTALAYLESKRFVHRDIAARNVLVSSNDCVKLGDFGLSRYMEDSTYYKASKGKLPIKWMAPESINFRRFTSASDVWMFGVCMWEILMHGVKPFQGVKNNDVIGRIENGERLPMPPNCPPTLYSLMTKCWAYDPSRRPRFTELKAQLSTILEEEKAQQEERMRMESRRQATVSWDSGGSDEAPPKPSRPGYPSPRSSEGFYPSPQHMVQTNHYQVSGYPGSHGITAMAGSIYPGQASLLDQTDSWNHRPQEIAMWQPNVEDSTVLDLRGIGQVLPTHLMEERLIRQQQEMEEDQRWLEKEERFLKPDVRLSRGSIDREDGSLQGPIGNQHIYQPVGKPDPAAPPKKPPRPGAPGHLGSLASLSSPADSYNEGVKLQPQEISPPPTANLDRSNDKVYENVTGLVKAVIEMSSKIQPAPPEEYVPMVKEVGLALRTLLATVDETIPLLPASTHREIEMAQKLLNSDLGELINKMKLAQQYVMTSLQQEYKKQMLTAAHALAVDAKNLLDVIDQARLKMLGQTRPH
Sequence of Albumin (Bos taurus) (P02769 whole entry, looked up): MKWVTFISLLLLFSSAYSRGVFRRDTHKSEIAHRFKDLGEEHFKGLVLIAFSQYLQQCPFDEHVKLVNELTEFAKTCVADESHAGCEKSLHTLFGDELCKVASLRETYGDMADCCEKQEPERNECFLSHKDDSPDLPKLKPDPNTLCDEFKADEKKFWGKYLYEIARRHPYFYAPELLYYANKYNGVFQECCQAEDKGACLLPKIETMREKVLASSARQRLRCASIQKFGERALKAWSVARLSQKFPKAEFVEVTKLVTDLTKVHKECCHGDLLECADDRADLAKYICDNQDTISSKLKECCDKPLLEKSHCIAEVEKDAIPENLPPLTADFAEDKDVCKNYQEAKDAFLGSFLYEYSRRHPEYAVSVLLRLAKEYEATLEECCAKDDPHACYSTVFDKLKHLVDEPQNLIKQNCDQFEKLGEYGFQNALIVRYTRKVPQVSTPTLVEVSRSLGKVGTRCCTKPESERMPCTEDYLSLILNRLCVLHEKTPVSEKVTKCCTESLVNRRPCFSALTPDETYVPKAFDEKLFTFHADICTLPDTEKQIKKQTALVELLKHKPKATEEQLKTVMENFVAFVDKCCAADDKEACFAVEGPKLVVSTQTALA
Sequence of Concanavalin-A (Canavalia ensiformis) (P02866 whole entry, looked up): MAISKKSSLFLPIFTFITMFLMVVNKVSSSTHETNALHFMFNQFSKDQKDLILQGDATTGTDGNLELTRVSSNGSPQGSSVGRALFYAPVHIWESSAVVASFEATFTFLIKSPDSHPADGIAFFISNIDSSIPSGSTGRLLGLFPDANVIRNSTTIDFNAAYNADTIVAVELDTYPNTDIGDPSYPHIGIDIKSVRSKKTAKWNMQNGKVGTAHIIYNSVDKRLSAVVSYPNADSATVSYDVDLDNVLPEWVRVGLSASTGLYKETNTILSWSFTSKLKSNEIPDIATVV
Sequence of Fibroblast growth factor 2 (Homo sapiens) (P09038 whole entry, looked up): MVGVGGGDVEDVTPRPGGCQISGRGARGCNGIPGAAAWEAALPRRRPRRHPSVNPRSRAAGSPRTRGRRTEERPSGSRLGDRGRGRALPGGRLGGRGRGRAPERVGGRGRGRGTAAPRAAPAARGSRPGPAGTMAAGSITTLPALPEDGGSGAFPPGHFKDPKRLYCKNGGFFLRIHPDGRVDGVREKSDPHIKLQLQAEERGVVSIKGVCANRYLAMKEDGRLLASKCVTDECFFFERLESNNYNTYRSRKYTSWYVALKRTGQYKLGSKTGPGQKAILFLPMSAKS

Structure (SMILES)	composite z-score (Albumin (Bos taurus))	composite Z-score [1]	composite z-score [2]	composite z-score [3]	composite z-score [4]	composite z-score [5]	composite z-score [6]	composite z-score (Sam68 (KHDRBS1))	composite z-score [7]	composite z-score [8]	composite z-score [9]	composite z-score [10]	composite z-score [11]	composite z-score [12]	composite z-score [13]	composite z-score [14]	z-score [15]	composite z-score (Lefty1)	composite z-score [16]	z-score [17]
COC(=O)CC=C[C@@H](C)[C@@H](C=NOC[C@H]1O[C@H](c2ccccc2)C=C[C@@H]1Oc1ccc(OC)cc1)NS(=O)(=O)c1ccc(C)cc1	-0.453	-0.769 (inactive)	-0.196	-0.138	-0.648	-0.588	-0.689	-1.18	0.156	-2.02	-1.16	-1.1	-0.217	-0.85	-1.04	-0.528	-0.173	-1.11	-0.542	0.847 (inactive)
COC(=O)[C@H](C)NC(=O)CCC1CC(OC(=O)NCCc2ccc(F)cc2)CC2(CCCC(COC(=O)NCCC(C)C)O2)O1 (stereo not given in full)	0.828	0.443 (inactive)	-0.0262	0.128	0.325	0.834	-0.234	0.36	0.0905	0.0934	0.959	0.168	0.0069	0.939	0.577	0.761	2.09	0.899	0.323	-0.447 (inactive)
CCOC(=O)[C@H](CC(C)C)NC(=O)CCC1CC(OC(=O)NCc2cccc3ccccc23)CC2(CCCC(COC(=O)NCCOc3ccccc3)O2)O1 (stereo not given in full)	0.496	-0.309 (inactive)	-0.0048	0.0174	0.533	0.684	0.27	1.32	0.412	1.06	0.907	1.15	0.0968	0.959	0.776	0.373	1.07	0.741	0.537	0.546 (inactive)
CC1O[C@H]2C3=C(C(=O)[C@@H]4O[C@@H]4[C@H]3O)[C@@H]1C1[C@@H](C)OC=C3[C@H](O)C4O[C@@H]4C(=NOCc4ccccc4)[C@]312 (stereo not given in full)	-0.26	0.0463 (inactive)	-0.125	-0.14	-0.279	0.355	-0.136	-0.221	0.0959	-0.207	0.331	-0.492	-0.0962	-1.18	-0.117	0.468	0.476	0.16	-0.911	-0.399 (inactive)
CON=C(C)CCC(=O)OC[C@H]1O[C@H](c2ccccc2)C=C[C@@H]1Oc1ccc(OC)cc1	0.443	-0.222 (inactive)	-0.0687	-0.146	-0.185	-0.0845	0.2	-0.209	0.406	0.0078	1.25	-0.623	-0.0144	-0.45	0.252	0.48	0.472	0.415	-0.551	0.236 (inactive)
O=C(C=Cc1ccc2c(c1)OCO2)c1ccc(F)cc1	-0.744	-0.188 (inactive)	0.278	-0.0811	-0.236	-0.542	0.134	-0.21	1.31	0.108	0.877	-0.575	-0.174	0.0796	0.853	1.31	-0.0292	1.21	-0.177	-6.89 (inactive)
COc1cccc([C@@H]2Oc3ccc(OC)cc3C(=O)[C@H]2O)c1	0.78	0.0773 (inactive)	-0.0377	-0.119	0.445	-0.279	0.158	0.325	0.488	0.711	0.575	0.193	0.0207	0.823	0.536	0.449	-1.54	0.678	-0.173	-1.6 (inactive)
Cc1cc2c(nc1C)CCCCN2CC(C)ON=C[C@@H](C)[C@H](OCc1ccccc1)C(C)C (stereo not given in full)	-0.256	-0.77 (inactive)	-0.545	-0.237	-0.523	-0.602	-0.708	-0.465	-2.12	-1.34	1.92	-0.598	-0.69	-2.1	-1.88	-1.78	-1.26	-0.913	-0.765	-0.29 (inactive)
CCOC(=O)[C@H](CC(C)C)NC(=O)CCC1CC(OC(=O)NCCc2ccc(F)cc2)CC2(CCCC(COC(=O)NCCOc3ccccc3)O2)O1 (stereo not given in full)	0.671	0.0308 (inactive)	0.0496	-0.0971	0.193	1.31	-0.0164	1.23	0.324	0.931	0.744	0.698	0.231	0.985	0.826	0.692	0.0542	1.35	0.394	0.96 (inactive)
CC(C)CON=C1C[C@@H](O)[C@@H](O)[C@@H]2[C@@H]3C(=O)N(C4CCCCC4)C(=O)[C@@H]3CC[C@@H]12	0.401	-0.0662 (inactive)	-0.178	-0.177	0.389	1.73	-0.499	0.158	-0.329	1.01	0.889	-0.586	0.955	0.476	0.0116	-0.309	-0.572	0.225	0.556	0.0051 (inactive)
